# PubChem BioAssay
# Activity calls are given as the source filed them. Unless noted, how the calls were made is not given here.
# Legend:
# [1] = HepG2 liver cancer cell viability effects, profiling panel, resazurin fluorescence, 24 h, PK04 Diversity Set (AID 1172); conditions: higher = more signal; further: test concentration not given here
# [2] = basal S. cerevisiae growth modulation, no modifier, primary screen, OD600, strain BY4716, 24 h, basal condition (AID 1173); conditions: OD600, 24 h, higher = more signal, called active from +8 up or from −8 down
# [3] = MM1S myeloma cell viability, profiling panel, resazurin fluorescence, basal, 24 h, PK04 Diversity Set (AID 1174); conditions: higher = more signal, called active from +8 up or from −8 down;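 further: MM1S multiple myeloma cell line; test concentration not given here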
# [4] = molecular target: Dihydroorotate dehydrogenase (quinone), mitochondrial (Plasmodium falciparum (isolate 3D7)) (UniProt Q08210); experiment: PfDHODH enzyme inhibitors, primary screen, biochemical, C-terminal His tag, absorbance 600 nm (AID 1175); conditions: DCIP absorbance 600 nm, higher = more signal, called active from +8 up or from −8 down;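 further: recombinant parasite enzyme with a five histidine tag at its C terminus; test concentration not given here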
# [5] = P. aeruginosa biofilm formation inhibitors, primary screen, strain PAO1, LB-PBS medium, absorbance 600 nm (AID 1176); further: test concentration not given here; conditions: P. aeruginosa PAO1 growth/biofilm, A600, 12 h; higher = more signal
# [6] = S. cerevisiae RM11-1a growth modifiers, primary screen, strain RM11-1a, OD600, basal, 24 h (AID 1177); conditions: OD600, 24 h, higher = more signal, called active from +8 up or from −8 down;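 further: cultures grown under basal conditions with no added stressor; test concentration not given here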
# [7] = E. coli acrAB mutant growth effects, primary screen, E. coli filamentation inducers, strain DRC39, OD650, 24 h (AID 1178); conditions: higher = more signal, called active from +8 up or from −8 down;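 further: growth measured as culture turbidity by optical density at 650 nm; test concentration not given here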
# [8] = E. coli acrAB mutant growth effects, primary screen, E. coli filamentation inducers, strain DRC39, OD650, 48 h (AID 1179);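 further: screen aims at cell division blockers that make cells filament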; conditions: E. coli DRC39 delta-acrAB growth, higher = more signal, called active from +8 up or from −8 down
# [9] = RPMI8226 myeloma cell viability, profiling panel, resazurin fluorescence, basal, 24 h, PK04 Diversity Set (AID 1180); conditions: higher = more signal;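 further: RPMI8826 multiple myeloma cell line at 5000 cells per well; test concentration not given here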
# [10] = molecular target: E3 ubiquitin-protein ligase XIAP (Homo sapiens) (UniProt P98170); experiment: XIAP binders, primary screen, biophysical, small-molecule microarray, fluorescence 635 nm (AID 1181); conditions: small-molecule microarray binding, higher = more signal;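 further: score merges 667 nm emission and signal to noise over triplicate slides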
# Sequence of E3 ubiquitin-protein ligase XIAP (Homo sapiens) (P98170 whole entry, looked up): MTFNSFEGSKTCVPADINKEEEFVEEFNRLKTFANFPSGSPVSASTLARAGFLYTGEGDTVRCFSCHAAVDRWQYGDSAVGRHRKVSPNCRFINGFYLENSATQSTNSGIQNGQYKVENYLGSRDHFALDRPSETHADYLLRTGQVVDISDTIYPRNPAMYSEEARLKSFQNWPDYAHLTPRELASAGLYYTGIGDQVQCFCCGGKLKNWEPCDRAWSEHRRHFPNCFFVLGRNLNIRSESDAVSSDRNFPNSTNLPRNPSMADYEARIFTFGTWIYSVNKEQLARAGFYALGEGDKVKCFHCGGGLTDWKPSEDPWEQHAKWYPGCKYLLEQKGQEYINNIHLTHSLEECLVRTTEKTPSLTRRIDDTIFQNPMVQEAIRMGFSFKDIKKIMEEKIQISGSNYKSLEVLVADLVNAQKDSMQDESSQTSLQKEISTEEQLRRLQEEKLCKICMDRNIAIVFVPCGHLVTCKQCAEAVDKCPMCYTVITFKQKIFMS
# Sequence of Dihydroorotate dehydrogenase (quinone), mitochondrial (Plasmodium falciparum (isolate 3D7)) (Q08210 whole entry, looked up): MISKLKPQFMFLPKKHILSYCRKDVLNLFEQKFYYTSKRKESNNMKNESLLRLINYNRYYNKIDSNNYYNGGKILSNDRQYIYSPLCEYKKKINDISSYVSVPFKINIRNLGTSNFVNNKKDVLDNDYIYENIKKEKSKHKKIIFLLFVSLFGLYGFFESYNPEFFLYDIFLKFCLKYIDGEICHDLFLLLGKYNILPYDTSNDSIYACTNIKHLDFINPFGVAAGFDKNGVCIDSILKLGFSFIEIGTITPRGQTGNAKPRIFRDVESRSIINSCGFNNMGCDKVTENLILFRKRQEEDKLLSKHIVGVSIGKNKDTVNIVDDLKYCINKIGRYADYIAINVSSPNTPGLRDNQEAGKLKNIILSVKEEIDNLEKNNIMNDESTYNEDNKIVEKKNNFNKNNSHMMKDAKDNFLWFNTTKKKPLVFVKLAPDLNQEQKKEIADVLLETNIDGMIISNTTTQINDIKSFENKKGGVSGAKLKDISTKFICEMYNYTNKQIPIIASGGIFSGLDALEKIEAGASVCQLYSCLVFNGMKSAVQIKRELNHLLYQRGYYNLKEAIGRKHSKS
SMILES,z-score [1],z-score [2],z-score [3],composite z-score [4],z-score [5],z-score [6],z-score [7],z-score [8],z-score [9],composite z-score [10]
C=C[C@H](COC(C)=O)NS(=O)(=O)c1ccc(Br)cc1,0.266,-1.05 (inactive),-0.05 (inactive),-1.08 (inactive),-0.18 (inactive),0.579 (inactive),0.165 (inactive),-0.0304 (inactive),-0.675,-0.0627
C=CCOC(=O)[C@@H]1[C@H]2C(=O)O[C@H](c3ccccc3)[C@H](c3ccccc3)N2[C@H](c2ccc(OCCOC(=O)[C@H]3C[C@H]4C(=O)N[C@@H](CCCCNC(C)=O)C(=O)N4[C@H]3c3cccc(OCCO)c3)cc2)[C@@]12C(=O)Nc1ccc(I)cc12,-0.299,1.39 (inactive),-0.565 (inactive),-0.406 (inactive),4.17 (inactive),2 (inactive),-0.115 (inactive),0.228 (inactive),-0.354,0.0073
CC(C)CN1C(=O)[C@@]2(Cc3ccccc31)c1ccccc1C(=O)N(Cc1ccccc1C(F)(F)F)[C@H]2c1ccc(CO)cc1,0.869,-1.94 (inactive),-0.696 (inactive),-4.83 (inactive),-0.103 (inactive),-2.06 (inactive),0.897 (inactive),1.72 (inactive),0.478,0.661
COc1ccc(C#Cc2ccc3c(c2)[C@]2(C(=O)N3)[C@H](C(=O)N3CCc4cc(OC)c(OC)cc4C3)[C@H]3C(=O)O[C@H](c4ccccc4)[C@H](c4ccccc4)N3[C@@H]2c2ccc(O)cc2)cc1,-0.235,0.507 (inactive),-0.443 (inactive),-0.719 (inactive),1.45 (inactive),1.36 (inactive),0.0877 (inactive),0.307 (inactive),-0.482,-0.277
C=CCOC(=O)[C@@H]1[C@H]2C(=O)O[C@H](c3ccccc3)[C@H](c3ccccc3)N2[C@H](c2ccc(OCCOC(=O)[C@H]3C[C@H]4C(=O)N[C@@H](CCCCN(C)C)C(=O)N4[C@H]3c3cccc(OCCO)c3)cc2)[C@@]12C(=O)Nc1ccc(I)cc12,-0.999,2.24 (inactive),-0.302 (inactive),0.26 (inactive),2.57 (inactive),1.17 (inactive),-0.0783 (inactive),-0.0986 (inactive),-0.209,-0.202
CC1CC/C=C\[C@H]2OC34C=CCN(CCN5CCOCC5)C(=O)[C@H]3N(CCO)C(=O)[C@@H]4C2C(=O)O1 (stereo not given in full),0.106,-0.158 (inactive),0.322 (inactive),-0.4 (inactive),0.826 (inactive),-0.585 (inactive),-0.0987 (inactive),-0.557 (inactive),0.119,-0.128
CC[C@H]1C2=C3C(CC[C@H]4C(OCc5ccc(F)cc5C(F)(F)F)OC[C@](C)([C@@H]34)N(C(=O)OC(C)(C)C)C2)C2COC(=O)OCC21 (stereo not given in full),-1.12,0.485 (inactive),-1.46 (inactive),0.0979 (inactive),0.551 (inactive),0.368 (inactive),-0.678 (inactive),-0.36 (inactive),-0.556,0.131
COc1cc2c(cc1OC)CN(C(=O)[C@@H]1[C@H]3C(=O)O[C@H](c4ccccc4)[C@H](c4ccccc4)N3[C@H](c3ccccc3OCCO)[C@@]13C(=O)Nc1ccc(C#CC4(O)CCCCCC4)cc13)CC2,0.529,0.882 (inactive),-2.17 (inactive),0.44 (inactive),2.03 (inactive),3.23 (inactive),-0.236 (inactive),1.01 (inactive),0.284,-0.11
CC=CC(O)C1C=CC2C(=O)N(C)C(=O)C2N1N1CCCCC1 (stereo not given),-0.245,0.383 (inactive),-0.986 (inactive),-0.811 (inactive),0.378 (inactive),-0.714 (inactive),-1.07 (inactive),-0.923 (inactive),-1.36,-0.114
C[C@]1(C(=O)O)c2ccccc2C(=O)N(Cc2ccccc2)[C@H]1c1ccc(CO)cc1,0.244,0.451 (inactive),0.936 (inactive),0.798 (inactive),-0.633 (inactive),1.91 (inactive),-0.0256 (inactive),-0.373 (inactive),0.988,0.013
C=CCN1C(=O)[C@@]2(CCC(=O)OC(C)(C)C)N=C(c3ccc(OCCCO)cc3)O[C@H]2c2ccccc21,-0.648,-1.23 (inactive),-3.26 (inactive),0.407 (inactive),1.77 (inactive),-0.169 (inactive),0.636 (inactive),-0.242 (inactive),-4.47,0.21
CC(C)CCC[C@@H](C)[C@H]1CC[C@@]2(C)C3=C(CC[C@]12C)[C@@]1(C)CC[C@H](OC(=O)c2ccc(Br)cc2)C(C)(C)C1CC3 (stereo not given in full),1.05,-0.149 (inactive),0.345 (inactive),-1.4 (inactive),0.0694 (inactive),-1.7 (inactive),0.998 (inactive),1.07 (inactive),0.766,0.0223
C=CC[C@]12N=C(c3ccc(OCCCO)cc3)O[C@H]1c1ccccc1N(C)C2=O,-0.782,-1.62 (inactive),-1.54 (inactive),0.582 (inactive),0.345 (inactive),1.27 (inactive),0.105 (inactive),-0.487 (inactive),-1.28,-0.031
C=C(COC)/C(=C/C[C@@H](OC(=O)c1ccncc1)c1cccc(OCCO)c1)c1cnc2ccccc2c1,-0.464,-17.3 (active),-0.835 (inactive),-6.7 (inactive),1.17 (inactive),-5.29 (inactive),-0.451 (inactive),-0.318 (inactive),-0.526,0.594
CC=CC(O)C1C=CC2C(=O)N(c3ccccc3)C(=O)C2N1Nc1ccccc1 (stereo not given),0.965,-1.01 (inactive),0.171 (inactive),-0.174 (inactive),1.89 (inactive),-0.564 (inactive),0.176 (inactive),0.412 (inactive),0.394,0.649
CC(C)C(CO)N1C(=O)[C@]2(C)C3C(=O)OCCC/C=C\[C@H]3OC23C=CCN(c2ccc(Cl)cc2)C(=O)[C@@H]13 (stereo not given in full),-0.575,0.0095 (inactive),-0.581 (inactive),-1.04 (inactive),-0.36 (inactive),-0.3 (inactive),-0.391 (inactive),-0.261 (inactive),-0.713,0.117
CN1C(=O)C2C=CC(C(O)C3CCCCC3)N(N3CCCCC3)C2C1=O (stereo not given),-0.435,0.369 (inactive),-0.752 (inactive),0.419 (inactive),0.158 (inactive),1.51 (inactive),-0.501 (inactive),-0.406 (inactive),-0.487,-0.0548
COc1ccc([Si](C)(C)[C@H]2[C@H](CCn3cc([C@H](O)c4ccccc4)nn3)O[C@@]3(C(=O)N(Cc4ccc(N5CCOC5=O)cc4)c4ccccc43)[C@@H]2C)cc1,-0.27,0.574 (inactive),-0.412 (inactive),0.624 (inactive),1.04 (inactive),2.18 (inactive),0.205 (inactive),0.139 (inactive),0.129,-0.171
COCCOC(=O)N1C(=O)[C@@]2(c3cc(C#CC4(O)CCCCCC4)ccc31)[C@H](C(=O)N1CCCCCCC1)[C@H]1C(=O)O[C@H](c3ccccc3)[C@H](c3ccccc3)N1[C@@H]2c1ccc(OCCO)cc1,0.304,0.397 (inactive),0.67 (inactive),-2.1 (inactive),2.03 (inactive),1.51 (inactive),-0.151 (inactive),0.201 (inactive),0.918,0.293
C=CC[C@H](OC(=O)Nc1ccc(OC)cc1)c1ccc(O)c2ccccc12,-0.878,-16.7 (active),-6.07 (inactive),-7.13 (inactive),1.82 (inactive),-20 (active),0.852 (inactive),0.148 (inactive),-4.15,-0.0872
CN(C)CCCNC(=O)[C@@]1(C)c2ccccc2C(=O)N(Cc2cc(C(F)(F)F)cc(C(F)(F)F)c2)[C@H]1c1ccc(CO)cc1,-1.19,-0.808 (inactive),-0.244 (inactive),0.779 (inactive),1.98 (inactive),0.874 (inactive),0.365 (inactive),-1.39 (inactive),-0.0867,-0.239
COC(=O)[C@@]1(Cc2ccccc2)[C@H]2c3cc(C(=O)N4CCCC4)n(Cc4ccsc4Br)c3C[C@H]2CN1C(=O)c1ccccc1,-1.08,0.666 (inactive),-0.686 (inactive),-0.876 (inactive),-0.0703 (inactive),1.15 (inactive),-0.28 (inactive),0.139 (inactive),-3.12,0.218
C=CCNC(=O)[C@@H]1[C@H]2C(=O)O[C@H](c3ccccc3)[C@H](c3ccccc3)N2[C@H](c2ccccc2OCCO)[C@@]12C(=O)N(C(=O)OCCOC)c1ccc(C#CC3=CCCCC3)cc12,0.402,0.466 (inactive),-1 (inactive),-0.458 (inactive),2.19 (inactive),1.08 (inactive),0.368 (inactive),0.628 (inactive),-1.31,0.0683
